KB-3-1 tox: kills parental KB-3-1 adenocarcinoma cells | hit rate 1.4% among 400,000 | Potency, µM (top dose mostly 46.1 µM), actives largely listed as cytotoxic | KB-3-1 viability, CellTiter-Glo ATP luminescence, 72 h | AID 1347075; note: nearly all actives have a fitted effect of over 60% in size
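Cytotoxicity in the drug-sensitive parental line KB-3-1 was scored as loss of CellTiter-Glo luminescence following 72 h incubation with compound. Values come from curve fitting of normalized concentration-response data.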
HT1080 IDH1KD tx: HT-1080 IDH1 knockdown cell toxicity (counter line). hit rate 2% among 360,000. HT-1080 IDH1 knockdown viability, ATP luminescence, 48 h. AID 686971. Potency, µM (highest dose often 46.1 µM), most hits filed as cytotoxic
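In this qHTS, HT-1080 cells depleted of IDH1 are exposed for 48 h at 37 °C to compound titrations. Toxicity is scored from CellTiter-Glo luminescence, with DMSO as full viability and medium alone as none.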
TDP1 cell CPT: growth inhibition of DT40 Tdp1-/-;hTDP1 cells with camptothecin (screen for TDP1 inhibitors) | chicken DT40 Tdp1-/-;hTDP1 cells + 20 nM CPT, ATP luminescence, 48 h | Potency, µM (titrated, usually from 46.2 µM), most hits filed as inhibitors | hit rate 12% among 420,000 | AID 686979; note: nearly all actives have a fitted effect of over 55% in size
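Chicken DT40 Tdp1-/- cells complemented with human TDP1, 400 cells/well, exposed to compounds plus 20 nM camptothecin for at least 48 h at 37 C; viability read as ATP content by CellTiter-Glo luminescence.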
KB-V1 MDR tox: KB-V1 MDR subline cytotoxicity. Potency, µM (series often up to 46.1 µM), hits mostly cytotoxic. KB-V1 MDR cells viability, CellTiter-Glo, 72 h. hit rate 3.4% among 400,000. AID 1347076; note: nearly all actives have a fitted effect of over 60% in size
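KB-V1, DMEM (no phenol red) + 10% FBS; cpd pin-transferred, titration series; 72 h, 37 degrees C; CellTiter-Glo, luminescence. Data normalized, curve-fit.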
HT1080NT lethal: kills 2HG-producing HT-1080-NT fibrosarcoma cells. HT-1080-NT fibrosarcoma viability, CellTiter-Glo ATP luminescence, 48 h. Potency, µM (titrated, usually from 46.1 µM), hits mostly cytotoxic. hit rate 1.6% among 360,000;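 note: NT is the 2HG producing partner of a matched IDH1 knockdown line; nearly all actives have a fitted effect of over 55% in size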
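HT-1080-NT; 750 cells/well; 5% FBS RPMI; 48 h compound, 37 degrees C; CellTiter-Glo luminescence; curve fitting and curve-class assignment.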
DT40 TDP1 no CPT: qHTS for Inhibitors of human tyrosyl-DNA phosphodiesterase 1 (TDP1): qHTS in cells in absence of CPT | DT40 Tdp1-/- hTDP1 cells, no CPT, ATP luminescence, 48 h | Potency, µM (titrated, usually from 46.2 µM), hits mostly inhibitors | AID 686978, 2013 | hit rate 15% among 420,000; note: nearly all actives have a fitted effect of over 55% in size
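Chicken DT40 Tdp1-/- cells stably complemented with human TDP1 were seeded at 400 cells/well with DMSO in place of 20 nM camptothecin. After compound pinning, cells grew at least 48 hr at 37 °C; viability read by CellTiter-Glo luminescence.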
Each line names hits and unclear results; the compound was inactive in the other large screens; ! = not active in a repeat. Hits are enriched below; roughly 19% of the tested compounds scored in any of these assays. Calls come from the whole dose curve; as a rule, active = well fitted curve in the direction sought with a large enough effect; inconclusive = small, poorly fitted or top-dose-only effect, or another doubt; inactive = no such curve, though single readings can be large; an effect the other way counts as inactive or inconclusive.

COC(=O)c1ccc(Oc2cc(C)nc(NCc3ccccc3)n2)cc1	DT40 TDP1 no CPT inconclusive
CCOC(=O)[C@]12CCCC=C1N(Cc1ccc(Cl)cc1Cl)C(=O)[C@H](CC(=O)NCCCN1CCCC1=O)C2	TDP1 cell CPT inconclusive, DT40 TDP1 no CPT inconclusive
COc1ccccc1NC(=O)CCN1CCCCC1	none (no result: KB-3-1 tox, HT1080 IDH1KD tx, KB-V1 MDR tox, HT1080NT lethal)
O=C(CSc1ncnc2sc3c(c12)CCC3)NCC1CCCO1 (configuration not stated)	none
COc1cc(-c2noc(C)c2C#CC2(O)CCCCC2)cc(OC)c1OC	KB-3-1 tox inconclusive, TDP1 cell CPT inconclusive, KB-V1 MDR tox 14.6µM!, DT40 TDP1 no CPT 20.6µM
Cc1cc(=O)c2ccccc2n1CC(=O)NCc1ccccc1	TDP1 cell CPT 18.4µM, KB-V1 MDR tox 4.61µM, DT40 TDP1 no CPT inconclusive
Cc1ccc(C(=O)Nc2ccccc2C(=O)NCc2ccco2)cc1S(=O)(=O)N1CCCCC1	TDP1 cell CPT inconclusive, KB-V1 MDR tox inconclusive, DT40 TDP1 no CPT 16µM
Cc1cccc(C)c1-n1ncc(C(=O)NCc2ccc3c(c2)OCO3)c1C1CCN(C(=O)OC(C)(C)C)CC1	TDP1 cell CPT inconclusive, DT40 TDP1 no CPT 15µM (no result: HT1080 IDH1KD tx, HT1080NT lethal)
O=C(COC(=O)C1C2CC3OC(=O)C1C3C2)Nc1ccc(Cl)cc1 (configuration not stated)	none
COc1ccc(NC(=O)CN(C)C(=O)/C=C/c2cn(-c3ccccc3)nc2-c2cccs2)cc1	TDP1 cell CPT inconclusive, DT40 TDP1 no CPT 18.4µM
COc1ccc(O)c(C2=Nc3ccccc3N=C(c3ccccc3)C2)c1	TDP1 cell CPT 23µM, KB-V1 MDR tox inconclusive, DT40 TDP1 no CPT 18µM
O=C(/C=C/c1ccco1)NC(=S)Nc1ccc(N2CCCC2)cc1	KB-3-1 tox inconclusive, HT1080 IDH1KD tx inconclusive, TDP1 cell CPT 23µM, KB-V1 MDR tox inconclusive, HT1080NT lethal inconclusive, DT40 TDP1 no CPT 15µM
CCN(CC)c1ccc2cc(C(=O)Nc3ccccn3)c(=O)oc2c1	TDP1 cell CPT 4.5µM!, DT40 TDP1 no CPT inconclusive
CC(C)(C(=O)N1CCC1(C)C(=O)NS(=O)(=O)c1ccc(C#N)cc1)c1ccccc1 (configuration not stated)	none
COc1ccc2c(c1)C(c1ccccc1)NC(=O)C2 (configuration not stated)	none
Cc1ccc(OCC(=O)Nc2ccc3nn(-c4ccc(Cl)cc4)nc3c2)cc1	none (no result: KB-3-1 tox, HT1080 IDH1KD tx, KB-V1 MDR tox, HT1080NT lethal)
Cc1ccc(/C=N/NC(=O)c2csc3c2CCCC3)cc1	KB-3-1 tox 2.1µM, HT1080 IDH1KD tx inconclusive, TDP1 cell CPT 1.3µM, KB-V1 MDR tox inconclusive, HT1080NT lethal inconclusive, DT40 TDP1 no CPT 1.3µM
COc1cccc(C(=O)N(Cc2cc3ccc(C)cc3nc2N(C)C)C2CC2)c1OC	none (no result: KB-3-1 tox, HT1080 IDH1KD tx, KB-V1 MDR tox, HT1080NT lethal)
CC(/C=C/c1ccco1)=N\NC(=O)c1cccc(Cl)c1	HT1080 IDH1KD tx inconclusive, TDP1 cell CPT inconclusive, KB-V1 MDR tox inconclusive, DT40 TDP1 no CPT inconclusive
C=CC[C@@H](Cc1ccc(F)cc1)C(=O)OC[C@@H]1CCCN1C(=O)[C@@H](CC=C)CC(=O)N[C@H](CO)Cc1ccccc1	HT1080 IDH1KD tx inconclusive, TDP1 cell CPT 10.3µM, KB-V1 MDR tox inconclusive, DT40 TDP1 no CPT 16.4µM
O=C(CC[C@H]1O[C@@H](n2ccc(=O)[nH]c2=O)[C@H](O)[C@@H]1O)N1CCN(Cc2cccc3ccccc23)CC1	none
COc1ccc(OC(=O)c2nc(SCc3ccc(C)cc3)ncc2Cl)cc1	TDP1 cell CPT inconclusive (no result: KB-3-1 tox, HT1080 IDH1KD tx, KB-V1 MDR tox, HT1080NT lethal)
COc1ccc(C(=O)/C=C/Nc2ccc(S(=O)(=O)Nc3cc(OC)nc(OC)n3)cc2)c(OC)c1	DT40 TDP1 no CPT inconclusive
COc1cccc(CNC2CCCc3ccccc32)c1OC (configuration not stated)	KB-V1 MDR tox inconclusive, DT40 TDP1 no CPT inconclusive
COc1cc(/C=C2\SC(=Nc3ccccc3)N(Cc3ccco3)C2=O)ccc1OC(C)C(=O)O (configuration not stated)	KB-3-1 tox inconclusive
O=C(O)c1cc(-c2ccc3c(c2)OCO3)nc2ccccc12	TDP1 cell CPT inconclusive

Screening data: PubChem BioAssay, National Center for Advancing Translational Sciences (NCATS)
